# Where a name gives a salt, the structure may show the parent alone.
# Tests used:
# Details in all cases: 10 µM; exposure time: 3 h pre-incubation + 3 h imaging
# [1] = tested on: Danio rerio larvae (5 dpf); experiment: activity during period 15 (no stimuli), difference vs DMSO (percentage points (treated minus DMSO)); higher = more of the behaviour than the DMSO vehicle control
# How it was run: (§1)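 Five-days-post-fertilisation wild-type zebrafish larvae were held in 96-well ProxiPlates and exposed to each library drug at a final 10 µM, diluted 1000× from DMSO stocks into egg water, with 48 larvae per drug. Exposure lasted 3 h before and 3 h during imaging at 28.5 °C, with images taken every 6 s across a 3-h program of rest, moving coloured lines and acoustic pulses. An ImageJ macro scored movement and upper-half location, and each behaviour score is the treated-group mean minus the vehicle-group mean, expressed in percentage points.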
# [2] = tested on: Danio rerio larvae (5 dpf); experiment: activity during first hour (no stimuli), difference vs DMSO (percentage points (treated minus DMSO)); higher = more of the behaviour than the DMSO vehicle control
# How it was run: as §1
# [3] = tested on: Danio rerio larvae (5 dpf); experiment: optomotor response to blue moving lines, difference vs DMSO (percentage points (treated minus DMSO)); higher = more of the behaviour than the DMSO vehicle control
# How it was run: as §1
# [4] = tested on: Danio rerio larvae (5 dpf); experiment: startle response to 20-s acoustic pulses, difference vs DMSO (percentage points (treated minus DMSO)); higher = more of the behaviour than the DMSO vehicle control
# How it was run: as §1
# [5] = tested on: Danio rerio larvae (5 dpf); experiment: optomotor response to red moving lines, difference vs DMSO (percentage points (treated minus DMSO)); higher = more of the behaviour than the DMSO vehicle control
# How it was run: as §1
# [6] = tested on: Danio rerio larvae (5 dpf); experiment: excitability to 1-s acoustic pulses, difference vs DMSO (percentage points (treated minus DMSO)); higher = more of the behaviour than the DMSO vehicle control
# How it was run: as §1
# [7] = tested on: Danio rerio larvae (5 dpf); experiment: optomotor response to green moving lines, difference vs DMSO (percentage points (treated minus DMSO)); higher = more of the behaviour than the DMSO vehicle control
# How it was run: as §1
# [8] = tested on: Danio rerio larvae (5 dpf); experiment: optomotor response to fast red moving lines, difference vs DMSO (percentage points (treated minus DMSO)); higher = more of the behaviour than the DMSO vehicle control
# How it was run: as §1
# [9] = tested on: Danio rerio larvae (5 dpf); experiment: habituation to 1-s acoustic pulses, difference vs DMSO (percentage points (treated minus DMSO)); higher = more of the behaviour than the DMSO vehicle control
# How it was run: as §1
smiles,measurement,setting,value
O=c1[nH]c(=O)n([C@H]2C[C@H](O)[C@@H](CO)O2)cc1C(F)(F)F [Trifluorothymidine],activity during period 15,[1],-1.33
same,activity during first hour,[2],1.96
same,optomotor response to blue moving lines,[3],6.73
same,startle response to 20-s acoustic pulses,[4],1.37
Clc1ccccc1C(c1ccccc1)(c1ccccc1)n1ccnc1 [Clotrimazole],optomotor response to red moving lines,[5],26.3
same,activity during period 15,[1],-30.5
same,activity during first hour,[2],-21.6
same,optomotor response to blue moving lines,[3],14.5
CN1CCC[C@@H]1Cc1c[nH]c2ccc(CCS(=O)(=O)c3ccccc3)cc12 [Eletriptan hydrobromide],optomotor response to red moving lines,[5],4.39
same,activity during first hour,[2],4.26
same,startle response to 20-s acoustic pulses,[4],1.42
CCCCNc1cc(C(=O)O)cc(S(N)(=O)=O)c1Oc1ccccc1 [Bumetanide],excitability to 1-s acoustic pulses,[6],3.02
same,optomotor response to red moving lines,[5],19.3
same,activity during period 15,[1],-2.8
same,activity during first hour,[2],3.74
same,optomotor response to blue moving lines,[3],3.8
CCOC(=O)C1=C(C)NC(C)=C(C(=O)OC)C1c1cccc(Cl)c1Cl (stereo not given) [Felodipine],activity during first hour,[2],-12.9
same,optomotor response to green moving lines,[7],-6.01
same,startle response to 20-s acoustic pulses,[4],9.85
same,optomotor response,[8],-15.9
O=c1n(CCCN2CCN(c3cccc(Cl)c3)CC2)nc2ccccn12 [Trazodone hydrochloride],excitability to 1-s acoustic pulses,[6],18.6
same,activity during period 15,[1],1.62
same,activity during first hour,[2],-0.623
same,optomotor response to blue moving lines,[3],6.49
same,optomotor response to green moving lines,[7],1.17
CCc1nc(N)nc(N)c1-c1ccc(Cl)cc1 [Pyrimethamine],habituation to 1-s acoustic pulses,[9],5.04
same,activity during period 15,[1],-4.35
same,activity during first hour,[2],-0.915
same,optomotor response to blue moving lines,[3],15.9
same,startle response to 20-s acoustic pulses,[4],1.7
COCCc1ccc(OCC(O)CNC(C)C)cc1 (stereo not given) [Metoprolol tartrate],optomotor response to red moving lines,[5],-1.5
same,activity during period 15,[1],3.61
same,activity during first hour,[2],5.56
same,optomotor response to blue moving lines,[3],10.9
same,startle response to 20-s acoustic pulses,[4],6.66
CCCN(CCc1cccs1)[C@H]1CCc2c(O)cccc2C1 [Rotigotine hydrochloride],activity during first hour,[2],-26.8
C[C@H](Cc1cc2c(c(C(N)=O)c1)N(CCCO)CC2)NCCOc1ccccc1OCC(F)(F)F [Silodosin],excitability to 1-s acoustic pulses,[6],21.7
same,activity during period 15,[1],-7.59
same,activity during first hour,[2],-1.39
same,optomotor response to green moving lines,[7],1.5
O=C(O[C@@H]1C[C@@H]2C[C@H]3C[C@H](C1)N2CC3=O)c1c[nH]c2ccccc12 [Dolasetron mesylate],habituation to 1-s acoustic pulses,[9],2.06
same,optomotor response to red moving lines,[5],-6.24
same,activity during first hour,[2],-1.16
same,optomotor response to blue moving lines,[3],0.622
same,optomotor response,[8],-6.96
CN(CCOc1ccc(NS(C)(=O)=O)cc1)CCc1ccc(NS(C)(=O)=O)cc1 [Dofetilide],activity during first hour,[2],1.68
same,optomotor response to blue moving lines,[3],-7.25
same,optomotor response to green moving lines,[7],0.112
COc1cc2nc(N3CCN(C(=O)c4ccco4)CC3)nc(N)c2cc1OC [Prazosin hydrochloride],optomotor response to red moving lines,[5],-6.9
same,activity during first hour,[2],-3.12
O=C(O)CCCc1ccccc1 [Sodium 4-Phenylbutyrate],activity during first hour,[2],3.48
same,optomotor response to blue moving lines,[3],3.11
same,optomotor response,[8],-11
CN/C(=N\CCSCc1nc[nH]c1C)NC#N [Cimetidine],activity during first hour,[2],3.11
CN(C)CCC[C@@]1(c2ccc(F)cc2)OCc2cc(C#N)ccc21 [Escitalopram oxalate],habituation to 1-s acoustic pulses,[9],-4.74
same,optomotor response to red moving lines,[5],-7.88
same,activity during period 15,[1],-18.3
same,activity during first hour,[2],-24.4
CCCC1O[C@@H]2C[C@H]3[C@@H]4CCC5=CC(=O)C=C[C@]5(C)[C@H]4[C@@H](O)C[C@]3(C)[C@]2(C(=O)CO)O1 (stereo not given in full) [Budesonide],habituation to 1-s acoustic pulses,[9],-1.73
same,optomotor response to red moving lines,[5],12
same,activity during period 15,[1],5.26
same,activity during first hour,[2],4.76
same,optomotor response,[8],0.572
Cc1ccccc1C(=O)Nc1ccc(C(=O)N2CCCC(O)c3cc(Cl)ccc32)c(C)c1 (stereo not given) [Tolvaptan],habituation to 1-s acoustic pulses,[9],1.17
same,activity during first hour,[2],1.26
same,optomotor response to blue moving lines,[3],-0.344
COc1cc2nc(N3CCN(C(=O)C4COc5ccccc5O4)CC3)nc(N)c2cc1OC (stereo not given) [Doxazosin mesylate],activity during first hour,[2],-2.96
same,optomotor response to green moving lines,[7],-8.3
OCc1cc(C(O)CNCCCCCCOCCCCc2ccccc2)ccc1O (stereo not given) [Salmeterol xinafoate],optomotor response to red moving lines,[5],5
same,activity during first hour,[2],14.1
same,optomotor response to green moving lines,[7],-6.89
O=C(c1ccc(OCCN2CCCCC2)cc1)c1c(-c2ccc(O)cc2)sc2cc(O)ccc12 [Raloxifene hydrochloride],habituation to 1-s acoustic pulses,[9],1.64
same,activity during period 15,[1],-8.58
same,activity during first hour,[2],-5.98
same,optomotor response to blue moving lines,[3],-2.86
same,startle response to 20-s acoustic pulses,[4],1.88
same,optomotor response,[8],-14.5
Nc1ncn([C@@H]2O[C@H](CO)[C@@H](O)[C@H]2O)c(=O)n1 [5-Azacytidine],optomotor response to red moving lines,[5],5.02
same,activity during first hour,[2],4.78
same,optomotor response,[8],1.5
CCc1ccc(CCOc2ccc(CC3SC(=O)NC3=O)cc2)nc1 (stereo not given) [Pioglitazone hydrochloride],habituation to 1-s acoustic pulses,[9],0.476
same,excitability to 1-s acoustic pulses,[6],6.94
same,activity during first hour,[2],-5.36
same,optomotor response to green moving lines,[7],-7.6
same,optomotor response,[8],-6.55
CC(=O)O[C@]1(C(C)=O)CC[C@H]2[C@@H]3C=C(C)C4=CC(=O)CC[C@]4(C)[C@H]3CC[C@@]21C [Megestrol Acetate],activity during first hour,[2],-14.3
CC1=Nc2ccc(Cl)cc2S(=O)(=O)N1 [Diazoxide],activity during first hour,[2],6.7
same,optomotor response to green moving lines,[7],7.27
same,startle response to 20-s acoustic pulses,[4],-3.68
same,optomotor response,[8],-1.95
O=C(O)c1cc(/N=N/c2ccc(S(=O)(=O)Nc3ccccn3)cc2)ccc1O [Sulfasalazine],activity during first hour,[2],13.5
CCCN(CCC)S(=O)(=O)c1ccc(C(=O)O)cc1 [Probenecid],activity during period 15,[1],-4.09
same,activity during first hour,[2],-2.71
same,optomotor response to green moving lines,[7],10.3
same,optomotor response,[8],-11.6
